Screens: PubChem, National Center for Advancing Translational Sciences (NCATS)
HT1080-NT tox = qHTS for induction of synthetic lethality in tumor cells producing 2HG: qHTS for the HT-1080-NT fibrosarcoma cell line; HT-1080-NT fibrosarcoma viability, CellTiter-Glo ATP luminescence, 48 h; Potency, µM (series often up to 46.1 µM), without a hit: at the highest dose activity, negative = less viability, usual class: cytotoxic; 360,000 tested, 1.6% active; AID 686970, 2013;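 note: NT is the 2HG producing partner of a matched IDH1 knockdown line; potency is the fitted concentration of half-maximal effect; 0% = DMSO-treated cells and -100% = media-only wells without cells; nearly all actives have a fitted effect of over 55% in size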
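HT-1080-NT fibrosarcoma cells (2HG-overproducing), 750 cells/well in RPMI with 5% FBS, dosed after 2 h and incubated 48 h at 37C. CellTiter-Glo luminescence normalized to DMSO and no-cell wells; concentration-response curves fitted and classed.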
IL1B secr inh = qHTS for Inhibitors of Inflammasome Signaling: IL-1-beta AlphaLISA Primary Screen; 360,000 tested, 4.7% active; activity change, % at 57.5 µM; AID 743279, 2014; THP-1 LPS/ATP IL-1B secretion, AlphaLISA, 16 h; hits give low values; in the data active = activity change below about -50%; inconclusive = mostly about -30% to -49%
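Secreted IL-1B measured by AlphaLISA bead assay after 16 h compound exposure of THP-1 cells; compounds (final up to 57.5 uM) added 1 h before LPS (250 ng/mL) and ATP (1.25 mM) stimulation; lower signal means less secretion.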
TDP1 cell noCPT = qHTS for Inhibitors of human tyrosyl-DNA phosphodiesterase 1 (TDP1): qHTS in cells in absence of CPT; DT40 Tdp1-/- hTDP1 cells, no CPT, ATP luminescence, 48 h; 420,000 tested, 15% active; Potency, µM (highest dose often 46.2 µM), inactives show at the highest dose activity change, negative = growth inhibition, usual class: inhibitors; note: potency is the fitted concentration of half-maximal effect; nearly all actives have a fitted effect of over 55% in size
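Cells were dispensed at 400 per well, compounds added by pin tool, plates incubated ≥48 hr at 37 °C, then CellTiter-Glo added for 30 min at room temperature before luminescence reading. Line: DT40 Tdp1-/- complemented with hTDP1; camptothecin omitted.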
TDP1 cell CPT = qHTS for Inhibitors of human tyrosyl-DNA phosphodiesterase 1 (TDP1): qHTS in cells in presence of CPT. chicken DT40 Tdp1-/-;hTDP1 cells + 20 nM CPT, ATP luminescence, 48 h. 420,000 tested, 12% active. Potency, µM (top dose mostly 46.2 µM), inactives show top-dose activity change, negative = growth inhibition, hits mostly inhibitors; note: potency is the fitted concentration of half-maximal effect; nearly all actives have a fitted effect of over 55% in size
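Cell growth measured by CellTiter-Glo luminescence after a minimum 48 h, 37 C compound exposure with 20 nM CPT in Tdp1-knockout DT40 cells stably expressing hTDP1, seeded 400/well; qHTS titration format.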
uPA surface inh = qHTS for Inhibitors of Cell Surface uPA Generation | AID 540303, 2011 | cell surface uPA generation assay, qHTS | Potency, µM (doses to about 38.3 µM), without a hit: top-dose activity change, negative = inhibition, usual class: inhibitors | 330,000 tested, 0.31% active; active = well fitted inhibition curve with a large enough effect; inconclusive = small, poorly fitted or top-dose-only effect; inactive = no such curve, though single readings can be large or run the other way; tested in mouse RAW 264.7 cells; note: potency is the fitted concentration of half-maximal effect; nearly all actives have a fitted effect of over 55% in size
HT1080 IDH1KD tx = qHTS for induction of synthetic lethality in tumor cells producing 2HG: qHTS for the HT-1080-IDH1KD cell line | AID 686971, 2013 | 360,000 tested, 2% active | Potency, µM (series often up to 46.1 µM), inactives show at the highest dose activity, negative = toxicity, most hits filed as cytotoxic | HT-1080 IDH1 knockdown viability, ATP luminescence, 48 h;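 note: potency is the fitted concentration of half-maximal effect; 0% = DMSO wells and -100% = cell-free medium wells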
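In this qHTS, HT-1080 cells depleted of IDH1 are exposed for 48 h at 37 °C to compound titrations. Toxicity is scored from CellTiter-Glo luminescence, with DMSO as full viability and medium alone as none.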
* hit, by the source's call; ? = inconclusive; . = no result given; [ ] = remark or other dose. Hits are enriched below; roughly 19% of the tested compounds scored in any of these assays. Unless noted, calls come from the whole dose curve; as a rule, active = well fitted curve in the direction sought with a large enough effect; inconclusive = small, poorly fitted or top-dose-only effect, or another doubt; inactive = no such curve, though single readings can be large; an effect the other way counts as inactive or inconclusive. Unless noted, % is set by controls: 0 for no effect and ±100 for the full control effect.

SMILES | HT1080-NT tox | IL1B secr inh | TDP1 cell noCPT | TDP1 cell CPT | uPA surface inh | HT1080 IDH1KD tx
COc1ccc(C(=O)COc2ccccc2C(=O)Nc2ccccc2)cc1 | -1% | 84 | 18µM* | 12µM* | 3% | -7%
CC(C)(C)OC(=O)[C@H](Cc1ccccc1)NC(=O)c1nc[nH]c1C(=O)NCCCCCN | 0% | 20 | ? | -21% | 14% | -2%
NC(c1csc(Nc2ccc(C(=O)NCCO)cc2)n1)C1CCCCC1 (stereo not drawn) | -14% | 0 | 6.5µM* | 10µM* | . | -13%
CC1(C(=O)NS(=O)(=O)c2ccc(Br)cc2)CCN1C(=O)Cc1ccsc1 (stereo not drawn) | 2% | 23 | -1% | -9% | . | ?
CN1CCN(C(=O)CCCN2C(=O)/C(=C/c3ccccc3)SC2=S)CC1 | ? | -97* | 16µM* | 18µM* | -3% | ?
COc1ccc(S(=O)(=O)N2CCCC2CNC(=O)C(=O)Nc2ccc(C)cc2)cc1 (stereo not drawn) | -5% | -23 | ? | ? | 1% | 2%
C=Cc1ccc(CSc2nc(-c3ccc(Cl)cc3)nc3c2Cc2c(CO)cnc(C)c2O3)cc1 | . | . | 23µM* | 8.2µM* | . | .
Cc1cc(C)c2cc(CN(CCN3CCCC3)C(=O)Nc3ccc(F)cc3)c(=O)[nH]c2c1 | ? | -80* | 21µM* | 15µM* | -10% | 18µM*
Cc1ccc(NC(=O)c2nc[nH]c2C(=O)NCCCCCCNC(=O)c2[nH]cnc2C(=O)Nc2ccc(C)cc2)cc1 | 3% | ? | ? | ? | 8% | 9%
O=C(c1cc([N+](=O)[O-])ccc1N1CCOCC1)N1CCOCC1 | 1% | -7 | 19% | -13% | 1% | 3%
O=C(NCCN1CCOCC1)c1cc(-c2ccccc2)nc2ccccc12 | -1% | -12 | ? | -17% | . | 0%
c1ccc(C[n+]2cccc3c4ccccc4ccc32)cc1 | ? | -60* | 3.7µM* | 3.7µM* | -16% | ?
CSc1ccc(Cn2c(C)c(C(=O)NCc3cccs3)sc2=O)cc1 | -24% | . | 23µM* | ? | . | -26%
CC1(C)CC(=O)C2=C(C1)c1c(ccc3ccccc13)NC2c1ccc(OCC(=O)O)cc1 (stereo not drawn) | -2% | 15 | ? | 1% | 19% | 2%
O=[N+]([O-])c1ccc(Cl)c(S(=O)(=O)Nc2ccc(-c3ccc(N4CCCC4)nn3)cc2)c1 | -4% | -85* | 4% | 18% | -1% | -12%
CC(=O)N1c2ccc(S(=O)(=O)N3CCCC3)cc2CC1C(=O)NCc1ccc(N(C)C)cc1 (stereo not drawn) | 0% | -7 | 0% | -27% | -2% | 9%
O=C(Nc1ccc2ncccc2c1)c1ccccc1Br | -11% | -23 | ? | -21% | -7% | 0%
NS(=O)(=O)c1ccc(CCNC(=O)COC(=O)C2CCN(c3ccc(C(F)(F)F)cn3)CC2)cc1 | -7% | -4 | -12% | -31% | 2% | 0%
CCOc1ccccc1C(=O)Nc1cc2c(cc1N1CCOCC1)n(C)c(=O)n2C | . | . | 16µM* | 15µM* | . | .
CCOC(=O)c1c(C)[nH]c(C)c1S(=O)(=O)NCC(=O)Nc1ccc(C)cc1C | . | . | -13% | -25% | . | .
Cc1ccc(-n2ncc3c(N(CC(C)C)CC(C)C)ncnc32)c(C)c1 | . | . | ? | 21µM* | . | .
COc1cccc(/C=N/Nc2ncnc3scc(-c4ccccc4)c23)c1O | ? | 46 | 1.5µM* | 1µM* | -4% | ?
COc1ccc(-c2cc(C(C)=O)c(C)n2CCC(=O)Nc2ccc(C)c(Cl)c2)cc1 | . | . | 18µM* | 15µM* | . | .
CCc1nc(C)cn1S(=O)(=O)c1cc(C)c(OC)c(C)c1C | ? | -4 | 10µM* | 8.2µM* | . | ?
C=CCNC(=O)c1ccc(NC(=O)CC2SC(N3CCCC3)=NC2=O)cc1 (stereo not drawn) | 7% | 16 | -1% | 8% | 5% | 10%
SMILES | HT1080-NT tox | IL1B secr inh | TDP1 cell noCPT | TDP1 cell CPT | uPA surface inh | HT1080 IDH1KD tx
Cc1cccc(NC(=O)CNC(=O)Cc2ccc(S(=O)(=O)N3CCOCC3)s2)c1C | 0% | 9 | 0% | 1% | -1% | -2%
CCC(=O)N(CC(=O)Nc1sc(C)c(C)c1C(N)=O)C1CCCCC1 | 17% | 15 | ? | ? | 5% | -2%
COc1cc(F)c(S(=O)(=O)N2CCOc3ccccc32)cc1OC | -8% | -5 | -24% | ? | -17% | -8%
Cc1cccc2cc(CN(CC(C)C)S(=O)(=O)c3ccccc3)c(=O)[nH]c12 | 12% | 0 | 23µM* | ? | 2% | -1%
CC(C)CC(=O)N1CCN(C(=O)c2cccc(F)c2)CC1 | 19% | 13 | 9% | -3% | -2% | 6%[9.24 µM]
COc1cccc(/C=C2\Oc3cc(OC(=O)N4CCOCC4)ccc3C2=O)c1 | 29% | -3 | ? | ? | 5% | 3%
OCc1ccc2c(c1)c(-c1ccc3c(c1)OCCO3)c(-c1ccccc1)n2-c1ccccc1 | ? | 0 | 23µM* | 18µM* | ? | -18%
CN(C)S(=O)(=O)c1cccc(C(=O)Nc2ccccc2C(=O)NC2CC2)c1 | -4% | 27 | ? | -25% | -8% | -3%
Cc1c(NS(=O)(=O)c2ccc3c(c2)Cc2ccccc2-3)c(=O)n(-c2ccccc2)n1C | 12% | 8 | ? | 6% | 0% | 9%
CCCCNC(=O)c1ccc2nc(-c3ccco3)c(-c3ccco3)nc2c1 | -11% | -7 | ? | ? | 13% | -1%
CCN(CC)c1ccc(/C=C/c2ccncc2)cc1 | . | . | 0.32µM* | 0.18µM* | . | .
COc1cc(NC(=O)COCc2cc(-c3ccc(F)cc3)on2)cc(OC)c1OC | . | . | 9.2µM* | 13µM* | . | .
O=C(NCc1ccccc1)c1ccc(CSc2nc3cccnc3n2Cc2cccc(F)c2)cc1 | . | . | 10µM* | 13µM* | . | .
Cc1ccc(Oc2nc3ccccn3c(=O)c2/C=C(\C#N)C(=O)NC2CCS(=O)(=O)C2)c(C)c1 (stereo not drawn) | 1% | 14 | ? | ? | ? | ?
Cc1cccc(-c2nc(CCNC(=O)c3ccco3)cs2)c1 | -16% | ? | ? | ? | . | -20%
